Source: PubChem BioAssay (NCATS)
Inconclusive results are not listed. Activity calls are given as the source filed them. The call rests on the fitted dose curve; in most records, active means well fitted inhibition curve with a large enough effect; inconclusive means small, poorly fitted or top-dose-only effect; inactive means flat fitted curve, though single readings scatter. Bridge positions count the residues as written; N and C are the ends. Square brackets hold non-standard residues; d marks the D form. Peptide text beside a SMILES is read from it. * marks the point of attachment. Ileψ(thiazoline)Cys = CC[C@H](C)[C@H](N)C1=N[C@H](C(=O)*)CS1; d(aIle) = CC[C@H](C)[C@@H](N)C(=O)O; dOrn = NCCC[C@@H](N)C(=O)O

test system: CP291; test: qHTS profiling for inhibitors of Plasmodium falciparum proliferation (AID 504749); further: nearly all actives have a fitted effect of over 60% in size;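 on activity, negative = inhibition: 0% = DMSO vehicle and full inhibition = artemisinin control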; conditions: P. falciparum in erythrocytes, SYBR Green DNA, 72 h; series mostly up to 12.8 µM; activity, negative = inhibition: at the top concentration
How it was run: (§1)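 Readout was DNA-dye fluorescence from lysed cultures, ex 485/em 535 nm. Parasitized red cells had grown 72 h with compound; data scaled between 0.29 uM artemisinin and DMSO wells and corrected using vehicle-only plates.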
Potency means the concentration at half of the fitted maximal effect.

SMILES | activity, negative = inhibition
CN1CCO[C@H](c2ccccc2)c2ccccc2C1 | -9.2% (inactive)
C[C@H](CCC(=O)O)[C@H]1CC[C@@H]2[C@@H]3[C@@H](O)C[C@H]4C[C@@H](O)CC[C@@]4(C)[C@H]3CC[C@@]21C | 0.262% (inactive)
CCN(CCCCOC(=O)c1ccc(OC)c(OC)c1)[C@@H](C)Cc1ccc(OC)cc1 | -16.4% (inactive)
C[C@H](C(=O)O)c1cccc(Oc2ccccc2)c1 | 0.166% (inactive)
CC1(C)[C@@H](OC(=O)CCC(=O)O)CC[C@@]2(C)[C@H]1CC[C@@]1(C)[C@H]2C(=O)C=C2[C@H]3C[C@](C)(C(=O)O)CC[C@]3(C)CC[C@@]21C | -2.44% (inactive)
CCOC(=O)O[C@@H](C)OC(=O)[C@@H]1N2C(=O)[C@@H](NC(=O)[C@@H](N)c3ccccc3)[C@H]2SC1(C)C | -1.11% (inactive)
Cc1ccsc1/C=C\C1=NCCCN1C | -5.59% (inactive)
Cc1cccc(CN2CCN([C@@H](c3ccccc3)c3ccc(Cl)cc3)CC2)c1 | -17.2% (inactive)
C#C[C@]1(O)CC[C@@H]2[C@H]3CCC4=CCCC[C@@H]4[C@@H]3CC[C@@]21C | -12.9% (inactive)
CC[C@H](C)[C@H](N)C1=N[C@H](C(=O)N[C@@H](CC(C)C)C(=O)N[C@@H](CCC(=O)O)C(=O)N[C@@H](C(=O)N[C@H]2CCCCNC(=O)[C@@H](CC(N)=O)NC(=O)[C@@H](CC(=O)O)NC(=O)[C@@H](Cc3cnc[nH]3)NC(=O)[C@@H](Cc3ccccc3)NC(=O)[C@@H]([C@@H](C)CC)NC(=O)[C@@H](CCCN)NC2=O)[C@@H](C)CC)CS1 ({Ileψ(thiazoline)Cys}-LE[d(aIle)]K[dOrn][d(aIle)][dF][dH][dD][dN]; lactam 4-C) | 16.7% (inactive)
O=C(O)COCCN1CCN([C@@H](c2ccccc2)c2ccc(Cl)cc2)CC1 | -14.2% (inactive)
CCN(CC)CCOC(=O)[C@@H](Cc1cccc2ccccc12)C[C@@H]1CCCO1 | -9.97% (inactive)
CC[C@H](CO)NCCN[C@@H](CC)CO | -0.635% (inactive)

test system: CP297; test: as above; conditions: P. falciparum in erythrocytes, SYBR Green DNA, 72 h; series mostly up to 12.8 µM; activity, negative = inhibition: at the top concentration
How it was run: as §1

SMILES | activity, negative = inhibition | Potency
CN1CCO[C@H](c2ccccc2)c2ccccc2C1 | -14.8% (inactive) | –
C[C@H](CCC(=O)O)[C@H]1CC[C@@H]2[C@@H]3[C@@H](O)C[C@H]4C[C@@H](O)CC[C@@]4(C)[C@H]3CC[C@@]21C | 0.442% (inactive) | –
CCN(CCCCOC(=O)c1ccc(OC)c(OC)c1)[C@@H](C)Cc1ccc(OC)cc1 | -3.48% (inactive) | –
CCC(=O)OCC(=O)[C@@]1(OC(=O)CC)[C@H](C)C[C@@H]2[C@@H]3[C@H]([C@@H](O)C[C@@]21C)[C@]1(C)C=CC(=O)C=C1C[C@@H]3Cl | – | 5.1 µM (active)
C[C@H](C(=O)O)c1cccc(Oc2ccccc2)c1 | 12.3% (inactive) | –
CC1(C)[C@@H](OC(=O)CCC(=O)O)CC[C@@]2(C)[C@H]1CC[C@@]1(C)[C@H]2C(=O)C=C2[C@H]3C[C@](C)(C(=O)O)CC[C@]3(C)CC[C@@]21C | -12.3% (inactive) | –
CCOC(=O)O[C@@H](C)OC(=O)[C@@H]1N2C(=O)[C@@H](NC(=O)[C@@H](N)c3ccccc3)[C@H]2SC1(C)C | -16.3% (inactive) | –
Cc1ccsc1/C=C\C1=NCCCN1C | 4.05% (inactive) | –
Cc1cccc(CN2CCN([C@@H](c3ccccc3)c3ccc(Cl)cc3)CC2)c1 | -9.69% (inactive) | –
C#C[C@]1(O)CC[C@@H]2[C@H]3CCC4=CCCC[C@@H]4[C@@H]3CC[C@@]21C | -0.995% (inactive) | –
CC[C@H](C)[C@H](N)C1=N[C@H](C(=O)N[C@@H](CC(C)C)C(=O)N[C@@H](CCC(=O)O)C(=O)N[C@@H](C(=O)N[C@H]2CCCCNC(=O)[C@@H](CC(N)=O)NC(=O)[C@@H](CC(=O)O)NC(=O)[C@@H](Cc3cnc[nH]3)NC(=O)[C@@H](Cc3ccccc3)NC(=O)[C@@H]([C@@H](C)CC)NC(=O)[C@@H](CCCN)NC2=O)[C@@H](C)CC)CS1 ({Ileψ(thiazoline)Cys}-LE[d(aIle)]K[dOrn][d(aIle)][dF][dH][dD][dN]; lactam 4-C) | -1.68% (inactive) | –
O=C(O)COCCN1CCN([C@@H](c2ccccc2)c2ccc(Cl)cc2)CC1 | -4.72% (inactive) | –
CCN(CC)CCOC(=O)[C@@H](Cc1cccc2ccccc12)C[C@@H]1CCCO1 | 2.15% (inactive) | –
CC[C@H](CO)NCCN[C@@H](CC)CO | -1.9% (inactive) | –

test system: CP305; test: as above; conditions: P. falciparum in erythrocytes, SYBR Green DNA, 72 h; series mostly up to 12.8 µM; activity, negative = inhibition: at the top concentration
How it was run: as §1

SMILES | activity, negative = inhibition
CN1CCO[C@H](c2ccccc2)c2ccccc2C1 | -15.6% (inactive)
C[C@H](CCC(=O)O)[C@H]1CC[C@@H]2[C@@H]3[C@@H](O)C[C@H]4C[C@@H](O)CC[C@@]4(C)[C@H]3CC[C@@]21C | 0.32% (inactive)
CN(C/C=C\c1ccccc1)Cc1cccc2ccccc12 | -12.7% [at 28.7 µM] (inactive)
C[C@H](C(=O)O)c1cccc(Oc2ccccc2)c1 | -7.27% (inactive)
CC1(C)[C@@H](OC(=O)CCC(=O)O)CC[C@@]2(C)[C@H]1CC[C@@]1(C)[C@H]2C(=O)C=C2[C@H]3C[C@](C)(C(=O)O)CC[C@]3(C)CC[C@@]21C | 0.288% (inactive)
CCOC(=O)O[C@@H](C)OC(=O)[C@@H]1N2C(=O)[C@@H](NC(=O)[C@@H](N)c3ccccc3)[C@H]2SC1(C)C | 4.52% (inactive)
Cc1ccsc1/C=C\C1=NCCCN1C | -1.4% (inactive)
Cc1cccc(CN2CCN([C@@H](c3ccccc3)c3ccc(Cl)cc3)CC2)c1 | -24.6% (inactive)
C#C[C@]1(O)CC[C@@H]2[C@H]3CCC4=CCCC[C@@H]4[C@@H]3CC[C@@]21C | 0.213% (inactive)
CC[C@H](C)[C@H](N)C1=N[C@H](C(=O)N[C@@H](CC(C)C)C(=O)N[C@@H](CCC(=O)O)C(=O)N[C@@H](C(=O)N[C@H]2CCCCNC(=O)[C@@H](CC(N)=O)NC(=O)[C@@H](CC(=O)O)NC(=O)[C@@H](Cc3cnc[nH]3)NC(=O)[C@@H](Cc3ccccc3)NC(=O)[C@@H]([C@@H](C)CC)NC(=O)[C@@H](CCCN)NC2=O)[C@@H](C)CC)CS1 ({Ileψ(thiazoline)Cys}-LE[d(aIle)]K[dOrn][d(aIle)][dF][dH][dD][dN]; lactam 4-C) | 2.54% (inactive)
O=C(O)COCCN1CCN([C@@H](c2ccccc2)c2ccc(Cl)cc2)CC1 | 0.574% (inactive)
CCN(CC)CCOC(=O)[C@@H](Cc1cccc2ccccc12)C[C@@H]1CCCO1 | -14.3% (inactive)
CC[C@H](CO)NCCN[C@@H](CC)CO | -0.265% (inactive)
